Compound activity (PubChem)
KKLEB tox = CF airway cell cytotoxicity counter-screen | KKLEB CF airway cells viability, ATPlite luminescence, overnight; stronger effect = lower value; cells stimulated with P. aeruginosa culture filtrate | activity change (cytotoxicity), % at 5 µM | 360,000 tested, 0.36% active | AID 602141;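 active = corrected activity change at or below -50% at 5 µM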
PPC-1+TRAIL kill = kills PPC-1 cancer cells in the presence of TRAIL | PPC-1 cells + TRAIL, ATPLite viability luminescence | cell killing (% activity), % at 4 µM or 5 µM | 220,000 tested, 0.41% active | AID 1443;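 active = cell killing above 50% in the first pass at 4 µM, then a duplicate retest at 5 µM averaging 50% or more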
C8 TRAIL sens = caspase-8 TRAIL sensitization; 360,000 tested, 1% active; AID 624354; inhibition (viability loss, TRAIL sensitization), % at 10 µM; NB7+C8 cells + TRAIL, ATPlite viability luminescence;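 active = compounds causing at least 50% loss of cell viability in the single-dose screen, relative to plate controls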
HIF-2a block = inhibitors of HIF-2a. 786-0 RCC cells HIF-2a reporter, luciferase luminescence, overnight. 360,000 tested, 0.72% active. inhibition, % at 18.8 µM;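 active = inhibition of the luminescence signal of 40% or more relative to plate controls, in a single-dose primary screen at 18.75 µM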
hiPSC survival = increases survival of single human iPS cells; hiPSC single-cell survival, ATPlite luminescence; 100% = ROCK inhibitor wells, 0% = DMSO; survival enhancement, % at 20 µM; 360,000 tested, 0.044% active; AID 602274; in the data active = survival enhancement above about 18%;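 also: cells exposed to compounds for 16 hours before the ATP read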
CF NFkB inh = cystic fibrosis NF-kB activation inhibition. KKLEB NF-kB-GFP reporter, PAF-induced, GFP fluorescence overnight. inhibition, % at 5 µM. 360,000 tested, 0.86% active;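 active = at least 50% inhibition at 5 µM, scaled per plate between neutral and stimulator controls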;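 also: PAF is a Pseudomonas aeruginosa culture filtrate used as stimulus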
CF NFkB inh conf = CF NF-kB inhibition confirmation, single concentration | inhibition, % at 5 µM | KKLEB CF airway cells, PAF-induced NF-kB-GFP fluorescence, overnight | 1,300 tested, 64% active | AID 602472 | shares compounds with CF NFkB inh; in the data active = inhibition above about 40%;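 also: stimulus PAF is a Pseudomonas aeruginosa filtrate and not platelet activating factor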
Large screens that a line does not name were inactive (follow-up assays come after a bar, where shown). Hits are enriched below; roughly 2.2% of the tested compounds scored in any of these assays.

C=CCNC(=O)c1ccc2c3n(nc2c1)-c1ccc(Cl)cc1CO3	none (no result: PPC-1+TRAIL kill)
N#CC(C#N)c1ccnc2ccccc12	CF NFkB inh 58.3 (no result: PPC-1+TRAIL kill) | CF NFkB inh conf 45.8
Cc1ccc(-c2n[nH]c(=S)n2/N=C/c2ccncc2)cc1	CF NFkB inh 56 | CF NFkB inh conf 85
Nc1cccc2c1C(=O)N(C(=O)/C=C/c1cccc(F)c1)C2=O	CF NFkB inh 52.2 | CF NFkB inh conf inactive
Cc1ccc(C)c(N2N=C(C(=O)NCCN3C(=O)S/C(=C\c4cccnc4)C3=O)CCC2=O)c1	none (no result: PPC-1+TRAIL kill)
CCCCCNC(=O)c1nc(-c2c(F)cccc2F)oc1-c1ccccc1	none (no result: KKLEB tox, PPC-1+TRAIL kill, hiPSC survival, CF NFkB inh)
CN(Cc1ccccc1)c1ncnc(N)c1[N+](=O)[O-]	CF NFkB inh 66.8 | CF NFkB inh conf 60.9
COc1ccc(NC(=O)Nc2cc(C(=O)O)ccc2N2CC3CC(C2)c2cccc(=O)n2C3)c(OC)c1 (configuration not stated)	none (no result: PPC-1+TRAIL kill)
CN(C)c1ccc(Nc2ncnc3ccc(Br)cc23)cc1	CF NFkB inh 73.1 (no result: PPC-1+TRAIL kill) | CF NFkB inh conf 92.8
COC(=O)c1ccc(/C=C2/SC(=S)N(CCCC(=O)Nc3ccccn3)C2=O)cc1	none
C=C(C(=O)c1ccccc1)C(C)C(=C)C(=O)c1ccccc1	HIF-2a block 91.0, CF NFkB inh 56.6 | CF NFkB inh conf inactive
O=C(Nc1ccc2nc(C(F)(F)F)[nH]c2c1)[C@@H]1O[C@H](CO)[C@@H](O)[C@H]1O	none (no result: PPC-1+TRAIL kill)
CC1Cc2ccccc2N1c1ncnc2nc[nH]c12 (configuration not stated)	CF NFkB inh 64.8 | CF NFkB inh conf 86.5
Cc1nc(C(=O)O)cc2c1[nH]c1ccccc12	none (no result: PPC-1+TRAIL kill)
CC1CCCC(C)N1CC(O)COc1c(F)cc(Br)cc1F (configuration not stated)	none
O=Nc1c(O)n(Cc2ccccc2)c2ccccc12	none
C=C1C(=O)OC2C=C(CO)CCC=C(CO)CC(OC(=O)C(C)C)C12 (configuration not stated)	CF NFkB inh 87.3 (no result: PPC-1+TRAIL kill) | CF NFkB inh conf 45.0
COc1ccc(-c2cc(=O)c3cc(F)ccc3[nH]2)cc1	none
O=C(Nc1ccc(Cl)cc1)c1nc[nH]c1C(=O)NCCCCNC(=O)c1[nH]cnc1C(=O)Nc1ccc(Cl)cc1	CF NFkB inh 79 (no result: PPC-1+TRAIL kill) | CF NFkB inh conf 102
Clc1cccc(Nc2ncnc3ccc(Br)cc23)c1	CF NFkB inh 69.3 | CF NFkB inh conf 58.5
CCC1CCc2c(sc(NC(=O)c3cnccn3)c2C(N)=O)C1 (configuration not stated)	CF NFkB inh 65.2 (no result: PPC-1+TRAIL kill) | CF NFkB inh conf inactive
COc1cc2c(cc1NC(=O)CN1CCN(S(=O)(=O)c3ccccc3F)CC1)oc1ccccc12	CF NFkB inh 55 | CF NFkB inh conf 41
CC1(C)Cc2c(ccc3ccccc23)C(=O)N1	CF NFkB inh 68.7 | CF NFkB inh conf 78.4
Cc1c(Cl)cccc1NC(=O)COC(=O)c1ccc(CN2CCCC2=O)cc1	none (no result: PPC-1+TRAIL kill)
COc1ccc(-c2cn[nH]c2-c2ccc(OC)cc2O)cc1	CF NFkB inh 72 (no result: PPC-1+TRAIL kill) | CF NFkB inh conf 80
COc1ccc(OC)c(/C=C/C(=O)N2CCCc3ccccc32)c1	none
S=c1[nH]nc(-c2ccncc2)n1/N=C/C(Cl)=C\c1ccccc1	CF NFkB inh 73 | CF NFkB inh conf 78
COc1ccc(OC)c(Nc2c3ccccc3nc3ccccc23)c1	none (no result: PPC-1+TRAIL kill)
Cc1ccc(C(=O)COC(=O)c2cc(Cl)ccc2O)cc1[N+](=O)[O-]	CF NFkB inh 51.8 (no result: PPC-1+TRAIL kill) | CF NFkB inh conf 47.2
Oc1ccc(/C=N/Nc2ccccc2)cc1	none
COc1ccc(C)cc1S(=O)(=O)NCC(c1ccc2c(c1)OCO2)N1CCN(C)CC1 (configuration not stated)	none (no result: PPC-1+TRAIL kill)
